Dicer inh = inhibitors of human Dicer processing of pre-microRNA; 6% of 47,000 active; cat-ELCCA pre-miR-21 Dicer processing, chemiluminescence; hits give high values; Q9UPY3; z-score at 25 µM; in the data active means z-score above about 3, passing the limit was not always enough;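 further: higher signal means more uncleaved substrate so more Dicer inhibition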
Of the large screens only hits and unclear results are named; the others gave an inactive call. Many of the other results were omitted from the sample, so hits are more common in it than they were.

Nc1nc2ccc(-c3nc4ccccc4o3)cc2s1	none
COc1ccc(S(=O)(=O)Nc2c(C)cc(O)cc2C)cc1	Dicer inh 5.2
CC1c2ccsc2CCN1C(=S)NC(=O)c1ccccc1Cl (centres undefined)	none
CCOC(=O)COc1nc(C)cc(C)c1C#N	none
CC(=O)Nc1ccc(C2C3=C(CC(C)(C)CC3=O)Nc3[nH]c(=O)[nH]c(=O)c32)cc1 (centres undefined)	none
C=CCOc1cccc(C2c3c(oc4ccccc4c3=O)C(=O)N2c2nc(C)c(C)s2)c1 (centres undefined)	none
CN(CCc1ccccn1)Cc1ccccn1	none
O=C(c1cnn2c1NC(c1ccccc1)CC2C(F)(F)F)N1CCOCC1 (centres undefined)	none
Cc1ccc(CN(C)CCc2ccccn2)cc1	none
O=C(Nc1ccc2oc(-c3ccccc3F)nc2c1)c1ccc([N+](=O)[O-])o1	none
COCCCN1C(=O)C(=O)/C(=C(\O)c2ccc(C)cc2)C12C(=O)N(C)c1ccccc12 (centres undefined)	none
Cc1ccc(N2C(=O)c3ccccc3C2C(=O)c2cc(C)ccc2O)cc1 (centres undefined)	Dicer inh 11
Cn1[nH]c(=O)cc1C(=O)N/N=C/c1ccccc1	Dicer inh 3.1
Cn1c(=O)n(C)c2cc(CN)ccc21	none
Cn1c(=O)c2c(ncn2CC(O)CO)n(C)c1=O (centres undefined)	none
COc1cc(CNc2nc3c(C)cc(C)cc3s2)ccc1O	Dicer inh 3.1
CS/C(=N/S(=O)(=O)c1ccccc1)NNC(=O)c1ccc(Cl)cc1	none
COc1cccc(CNc2ncc(-c3ccc(Br)cc3)n2C)c1	none
O=C(O)C1CC2(COC(c3ccccc3)OC2)C1C(=O)O (centres undefined)	none
Cc1cccc2nc(-c3cccs3)oc(=O)c12	none
COc1cccc(N2CC(=O)Nc3c(oc4nc(-c5ccccc5)cc(C)c34)C2=O)c1	none
CC1(C(=O)c2ccccc2)C2c3cc(Br)ccc3OC(=O)C21C(=O)NCc1ccccc1 (centres undefined)	Dicer inh 3.4
CCOC(=O)C1=C(C)Nc2ncnn2C1c1ccc(N(CC)CC)cc1 (centres undefined)	none
O=C(CSc1n[nH]c(-c2ccccc2Cl)n1)c1ccc(O)c(O)c1	Dicer inh 4.9
Cc1ccc2nc(Nc3nc(O)cc(=O)[nH]3)nc(C)c2c1	none
O=C1CC(c2ccco2)Cc2nc(N3CCN(CCO)CC3)ncc21 (centres undefined)	none
COc1ccc(C2CC(=O)C3=C(C2)Nc2ccccc2NC3c2ccc(F)cc2)cc1 (centres undefined)	none
CCOC(=O)CSc1n[nH]c(C)n1	none
O=C(c1cc2ccccc2s1)N1CCOCC1	Dicer inh 3.18
Cc1cc(C)cc(N2C(=O)CCN(Cc3ccccc3)C2=O)c1	none
O=C1CC(c2nc3ccccc3n2Cc2ccc(Cl)cc2)CN1c1ccccc1 (centres undefined)	Dicer inh 5.9
FC(F)(F)c1cc(Nc2ccccc2)c2cccc(Cl)c2n1	none
Cn1c(=O)c2c(ncn2CC(=O)N2CCOCC2)n(C)c1=O	none
O=C(O)CC(CC(=O)O)c1ccc(Cl)cc1Cl	none
O=C(c1sc2ccccc2c1Cl)N1CCOCC1	none
C/C(Nc1ccc(F)cc1)=C1/CCOC1=O	Dicer inh 3.2
COc1cc(N=C(N)N=C(N)N)cc(OC)c1	none
CCOC(=O)c1sc(SC)c(C(C)O)c1C (centres undefined)	Dicer inh 3.94
CCOC(=O)c1c(NC(=O)c2ccco2)sc2c1CCC(C(C)(C)C)C2 (centres undefined)	none
O=C(Nc1ccc(Cl)cc1O)c1ccco1	Dicer inh 5.7
CC1(C)CSC(=NC2CCCCC2)N1	Dicer inh 3.2
CCOC(=O)CSC1=C(C#N)C(c2ccc(C)cc2)CC(=O)N1 (centres undefined)	none
Cc1ccc(-c2noc(-c3ccco3)n2)cc1	none
Cn1cnc(SCC(=O)N2c3ccccc3Sc3ccccc32)n1	none
CCN1CN=C(SCc2ccc(C)cc2)NC1	none
C=C(C)CSc1nnc2[nH]c(=O)cc(N)n12	none
CCOC(=O)c1cnc(NNC(C)=O)nc1C(F)(F)F	Dicer inh 3.1
CCOC(=O)c1c(C)n(C)c2c1cc(OC(C)=O)c1ccccc12	none
Cc1ccc(O)c(C(=O)NNC(=S)Nc2ccccc2C(F)(F)F)c1	none
CC(C)(C)C(=O)NC(=S)Nc1ccc(C(F)(F)F)cc1	none
O=C(CC1OC(=O)c2ccccc21)c1cc(Cl)ccc1Cl (centres undefined)	none
COc1ccc(C2SCCN2S(=O)(=O)c2ccc(C)cc2)cc1 (centres undefined)	none
Oc1ccccc1-c1nc(/C=C/c2cccs2)nn1-c1ccccc1	none
CCN(CC)CCn1c(NCc2ccc(C)cc2)nc2ccccc21	none
CCOC(=O)Cn1nnc(N2CCCCC2)n1	none
CC1(C)Cc2nc3sc4c(NCC5CCCO5)ncnc4c3cc2CO1 (centres undefined)	Dicer inh 5.7
FC(F)(F)c1cnc(SCc2ccc(Cl)cc2)c(Cl)c1	none
C=C(C)Cn1c(C2CC(=O)N(c3ccc(OCC)cc3)C2)nc2ccccc21 (centres undefined)	none
COCCCNC(=O)N1c2ccccc2Sc2ccccc21	none
NS(=O)(=O)c1ccc(NC(=O)c2ccc(S(=O)(=O)N3CCOCC3)o2)cc1	none
O=C(/C=C/Sc1nc2cc(Cl)ccc2s1)c1ccccc1	none
O=c1c(Cc2ccccc2)c(O)nc2ccccn12	none
Cc1cc2n(n1)C(c1ccc(N(C)C)cc1)Nc1ccccc1-2 (centres undefined)	none
Cc1cccc(N2C(=O)CC(n3ccnc3)C2=O)c1C (centres undefined)	Dicer inh 3.5
COc1ccc(-c2nc3cc(N)ccc3o2)cc1Br	Dicer inh 3.2
CCOC(=O)C1=NN(c2ccccc2)/C(=C2\C(=O)N(c3ccccc3)N=C2c2ccccc2)S1	none
N#C/C(=C\N1CCc2ccccc2C1)C(=O)c1cccs1	none
Cc1ccnc(Nc2nc(-c3ccc(F)cc3)cs2)c1	none
CCC(NC(C)C)C(O)c1ccc(O)c(O)c1 (centres undefined)	none
Cc1ccc(S(=O)(=O)NC(=O)Nc2cc(C(F)(F)F)ccc2NCCNC(=O)OC(C)(C)C)cc1	none
O=C(CSc1ncn[nH]1)n1c2ccccc2c2ccccc21	none
CC(C)(C)NC(=S)Nc1ccccc1C(F)(F)F	none
O=C1CC(=O)N(c2ccc(F)cc2)N1	none
Cc1ccc(OCCSc2nc(N)cc(N)n2)c(C(C)C)c1	Dicer inh 4.9
FC(F)(F)c1cccc(Nc2ncnc(-n3cccc3)n2)c1	none
O=C(COc1ccccc1)NC1CCSC1=O (centres undefined)	Dicer inh 3.4
O=C(CSc1nc(-c2ccc(F)cc2)cc(C(F)(F)F)n1)NCc1ccncc1	none
Cc1ccc(C2CC(=O)C3=C(C2)Nc2ccccc2NC3c2ccncc2)cc1 (centres undefined)	none
CC1=C(C(=O)OCCOC(C)C)C(c2ccc(Cl)cc2)C2=C(CC(c3cccs3)CC2=O)N1 (centres undefined)	none
Cc1cccn2c(=O)c(NC(=O)c3ccc(Cl)cc3)cnc12	none
CS(=O)(=O)c1sc(Cl)c(-c2ccc(Cl)cc2)c1C#N	none
COc1ccc(N=C(N)N=C(N)N)cc1	Dicer inh 6.3
COC(=O)c1sccc1N/N=C/c1ccc(F)cc1	none
COc1ccc(CNc2ncn[nH]2)cc1OC	none
O=C(COC(=O)c1ccccc1Nc1ccccc1F)c1ccccc1	none
CCOC(=O)c1c(/C=C2\C(=O)Nc3ccccc32)c(C)n(-c2ccccc2)c1C	none

Bioassay records deposited in PubChem by Center for Chemical Genomics, University of Michigan.
